Screening results from PubChem BioAssay.
TDP1 cell CPT: DT40-hTDP1 cell growth loss with CPT. AID 686979. Potency, µM (highest dose often 46.2 µM), usual class: inhibitors. 12% of 420,000 active. chicken DT40 Tdp1-/-;hTDP1 cells + 20 nM CPT, ATP luminescence, 48 h; note: nearly all actives have a fitted effect of over 55% in size
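Chicken DT40 Tdp1-/- cells stably complemented with human TDP1 were seeded at 400 cells/well in medium containing 20 nM camptothecin, exposed to pin-transferred compounds, and grown at 37 °C for at least 48 hr. Viability was read as ATP luminescence.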
IL1B secr inh: inflammasome signaling inhibition, IL-1 beta readout; 4.7% of 360,000 active; THP-1 LPS/ATP IL-1B secretion, AlphaLISA, 16 h; hits give low values; activity change, % at 57.5 µM; in the data active = activity change below about -50%; inconclusive = mostly about -30% to -49%
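THP-1 cells pretreated 1 hr with compounds (up to 57.5 uM final), then stimulated with LPS (250 ng/mL final) plus ATP (1.25 mM final); secreted IL-1B measured by AlphaLISA after 16 hr, decreased signal indicating inhibition.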
VP16 counter: counter-screen for ROR gamma inhibitors: Gal4-VP16 reporter | Potency, µM (highest dose often 53.6 µM), usual class: inhibitors | AID 2546 | 3.5% of 310,000 active | Drosophila S2 Gal4-VP16 UAS-luciferase, luminescence, 20 h;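 note: Gal4-VP16 expression switched on by copper sulfate through the metallothionein promoter; nearly all actives have a fitted effect of over 50% in size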
LDHA block: blocks human lactate dehydrogenase A. P00338. purified LDHA, NADH/diaphorase-resazurin fluorescence; hits give low values. activity change, % (values are at about 110 or 230 µM). 0.15% of 480,000 active. AID 1347041; in the data active = activity change below about -30%; inconclusive = mostly about -25% to -30%
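Resorufin fluorescence (ex540/em590), read at 0 and 20 min after diaphorase/resazurin addition, reports the NADH left after a 5 min room-temperature reaction of 2 nM human LDH5 with 0.06 mM NADH and 0.2 mM pyruvate.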
RORgamma inh: ROR gamma (mouse) transcription inhibition. P51450. Drosophila S2 Gal4-RORgamma UAS-luciferase reporter, 20 h. Potency, µM (top dose mostly 53.6 µM), actives largely listed as inhibitors. 5.4% of 310,000 active. AID 2551; note: nearly all actives have a fitted effect of over 60% in size
Target sequence (P51450 whole entry, looked up, the tested form may be a part): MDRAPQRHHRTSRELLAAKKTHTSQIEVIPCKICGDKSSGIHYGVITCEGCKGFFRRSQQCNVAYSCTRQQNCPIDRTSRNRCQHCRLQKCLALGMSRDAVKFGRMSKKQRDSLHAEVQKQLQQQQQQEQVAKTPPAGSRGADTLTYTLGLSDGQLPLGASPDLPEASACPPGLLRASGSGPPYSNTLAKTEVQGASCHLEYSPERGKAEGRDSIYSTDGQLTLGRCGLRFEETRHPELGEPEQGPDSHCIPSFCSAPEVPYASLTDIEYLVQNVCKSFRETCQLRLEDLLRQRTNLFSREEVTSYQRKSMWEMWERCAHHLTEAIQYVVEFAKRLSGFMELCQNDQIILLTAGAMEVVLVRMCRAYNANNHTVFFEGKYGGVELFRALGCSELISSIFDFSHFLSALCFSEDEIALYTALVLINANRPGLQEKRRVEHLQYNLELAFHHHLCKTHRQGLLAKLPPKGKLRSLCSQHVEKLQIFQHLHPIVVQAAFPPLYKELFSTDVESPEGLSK
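Read-out: Photinus luciferase luminescence; inhibitors lower reporter signal. Insect Schneider cells with Gal4-ROR gamma fusion under metallothionein promoter, UAS reporter; 700 uM final copper sulfate induction, 20 hr, ambient temperature.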
DT40 TDP1 no CPT: qHTS for Inhibitors of human tyrosyl-DNA phosphodiesterase 1 (TDP1): qHTS in cells in absence of CPT. DT40 Tdp1-/- hTDP1 cells, no CPT, ATP luminescence, 48 h. Potency, µM (doses to about 46.2 µM), actives largely listed as inhibitors. 15% of 420,000 active; note: nearly all actives have a fitted effect of over 55% in size
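Luminescent ATP content (CellTiter-Glo) served as the growth readout. Knockout chicken DT40 cells expressing human TDP1 were exposed to compounds without camptothecin for a minimum 48 hr at 37 °C.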
Hits are given with their value; - = inactive; ? = inconclusive; . = no result shown; [ ] = dose if it differs, or a comment. Rows were chosen to be rich in hits. Some 18% of all compounds tested hit in one or more screens of this group. Unless noted, calls come from the whole dose curve; as a rule, active = well fitted curve in the direction sought with a large enough effect; inconclusive = small, poorly fitted or top-dose-only effect, or another doubt; inactive = no such curve, though single readings can be large; an effect the other way counts as inactive or inconclusive.

SMILES	TDP1 cell CPT	IL1B secr inh	VP16 counter	LDHA block	RORgamma inh	DT40 TDP1 no CPT
O=[N+]([O-])c1ccccc1OC/C(=N\O)c1ccccc1	?	-	-	-	-	?
Cc1nn(-c2ccccc2)nc1C(=O)Nc1cccc(C(=O)NC2CC2)c1	?	-	.	-	.	14.6µM
CCc1cccc(C)c1NC(=O)Cn1nc(C(=O)O)c2ccccc2c1=O	.	.	.	-	.	.
CCOc1cc(/C=C2/NC(=O)NC2=O)ccc1OCc1ccccc1F	.	.	.	-	.	.
Cc1nn(-c2ccccc2)c2c1N(CCCC(=O)NCc1ccc(OC(C)C)cc1)C(=O)CS2	14.6µM	.	.	-	.	7.31µM
COc1ccc(C(C)NC(=O)CN(c2cc(OC)ccc2OC)S(=O)(=O)c2ccccc2)cc1 (stereo not drawn)	21µM	.	.	-	.	?
O=Cc1c(-c2ccccc2)cc2ccccn12	.	.	.	-	.	.
O=C(NNc1nc2c(F)cccc2s1)c1ccc(F)cc1	?	-	-	-	?	?
COc1cccc(C(=O)Nc2nc(C)cs2)c1	-	-	-	-	?	-
COc1cccc(C2CC3(CC(C)(C)NC(=S)N3)Oc3cc(O)ccc32)c1 (stereo not drawn)	12µM	-	-	-	-	9.2µM
COc1ccc(/C=N/OCC(=O)OCC(=O)c2ccc(Cl)cc2)cc1	.	.	.	-	.	.
CCOc1cccc(C(=O)NC(=S)Nc2ccccc2)c1	?	-	?	-	4.47µM	?
CCCCCCNc1nc(NCc2ccco2)nc(OCC)n1	21µM	-	?	-	?	18µM
O=C(CSCc1cnn(-c2ccccc2)c1-n1cccc1)NCCc1ccccc1	.	.	.	-	.	.
Cc1cccc(OCCCCNCc2ccccc2)c1	-	-72	-[10 µM]	-	-	?
O=C(N/N=C/c1ccccc1)C1CC1c1ccccc1 (stereo not drawn)	.	.	.	-	.	.
C=CCc1cccc(/C=N/NC(=O)c2ccccc2OC)c1O	?	-	1.3µM	-	0.5µM	?
Cc1cc(C)nc(SCC(=O)NN=C2CCCC2)n1	?	-	-	-	-	21µM
CCc1ccc(CCC(=O)Nc2ncc(Cc3ccccc3Cl)s2)o1	5.2µM	-	?	-	?	5.8µM
CC(NS(=O)(=O)c1cccc2nsnc12)C12CC3CC(CC(C3)C1)C2 (stereo not drawn)	.	.	.	-	.	.
CC(C)CCNc1nc(C(=O)Nc2ccc(Cn3cncn3)cc2)cs1	.	.	.	-	.	.
CC(=O)N1CCC(C(=O)Nc2ccc(Cl)cc2)CC1	.	.	.	-	.	.
CCN1C(c2ccccc2)=C(c2ccccc2)S/C1=C\C=C1/SC(=S)N(C)C1=O	13µM	-	.	-	.	9.2µM
Fc1ccc(CNc2nc(-c3ccc(Cl)cc3)cc(C(F)(F)F)n2)cc1	23µM	.	.	-	.	18µM
COCCCN1C(=O)c2[nH]nc(-c3ccccc3O)c2C1c1ccc(Cl)cc1 (stereo not drawn)	23.1µM	-	-	-	?	?
SMILES	TDP1 cell CPT	IL1B secr inh	VP16 counter	LDHA block	RORgamma inh	DT40 TDP1 no CPT
CCCCc1ccc(NC(=O)C(=O)NCCN2CCN(C(=O)c3ccc(C)cc3)CC2)cc1	.	.	.	-	.	.
COCCNC(=O)COC(=O)/C=C/c1c(C)nn(Cc2ccc(Cl)cc2Cl)c1Cl	14.6µM	-	?	-	-	16.4µM
COc1ccccc1N1CCN(c2nc(CSc3ccc(C)cc3)cc(=O)[nH]2)CC1	.	.	.	-	.	.
COc1ccc(-c2nc3nc(C)cc(Nc4ccccc4C)n3n2)cc1	.	.	.	-	.	.
CCc1ccc(CN(C)CC(=O)Nc2ccccc2[N+](=O)[O-])cc1	?	-	-	-	-	?
Cc1cc(CSC(=N)N)c(CSC(=N)N)cc1C	?	-	-	-	-	23µM
N#Cc1cc2c(n(-c3ccccc3C(F)(F)F)c1=O)CCCC2=O	.	.	.	-	.	.
Cc1cc(F)ccc1NC(=O)C1CCCN(c2nnc(-n3c(C)ccc3C)s2)C1 (stereo not drawn)	21µM	.	.	-	.	16µM
NS(=O)(=O)Cc1cccc(C(=O)O)c1	.	.	.	-	.	.
CSc1cccc(CN2CCC(Oc3ccc(C(=O)N4CCCCC4)cc3)CC2)c1	?	-88	-	-	-	-
COc1cc(-c2nc(Cn3nnc(C(=O)Nc4ccc(F)cc4)c3N)c(C)o2)cc(OC)c1OC	.	.	.	-	.	.
COc1cc(OC)cc(-c2c(Sc3ccccc3)c3cc(-c4cnc(OC)nc4)ccc3n2C)c1	-	-	.	-	.	-
CN1C2C=C3C(C#N)=C(N)C(C#N)(C#N)[C@H](c4c(F)cccc4F)[C@H]3C1CC2 (stereo partly drawn)	7.31µM	-92.5	-	-	-	10.3µM
COc1ccccc1C(=O)N1CCN(c2oc(-c3ccccc3)nc2C#N)CC1	.	.	.	-	.	.
CCC(C)NC(=O)CCSc1nc(-c2ccc(OC)cc2)cc(C(F)(F)F)n1 (stereo not drawn)	?	.	.	-	.	16.4µM
CCCCNc1ncnc2c1cnn2-c1ccccc1	2.3µM	-	-	-	-	2.6µM
Cc1ccc(Nc2nnc(SCC(=O)NC(C)(C)C)s2)cc1C	.	.	.	-	.	.
Cc1nc(N)c(C(N)=O)[nH]1	.	.	.	-	.	.
Cc1cc(C)cc(NC(=O)N2CCN(C(=O)c3nsc4ccccc34)CC2)c1	?	.	.	-	.	?
Nc1c(C(=O)c2ccc(F)cc2)sc(Nc2ccccc2F)c1S(=O)(=O)c1ccc(Br)cc1	5.2µM	.	.	-	.	8.2µM
Cc1ccccc1C(=O)Nc1cc(-c2cc(C(C)(C)C)oc2C)nn1C	?	-59	-	-	-	?
CC1(C)CCCC(C)(C)N1CC(O)COCCOc1ccc(Br)cc1 (stereo not drawn)	?	-	-	-	?	16µM
Cc1cc(C)c(C#N)c(Cl)n1	-	-	-	-	-[10 µM]	-
CCCNc1nc(-c2cccc(Cl)c2)cs1	.	.	.	-	.	.
O=C(c1ccncc1)N(Cc1cccs1)C1CC1	.	.	.	-	.	.
Cc1c(/C=C/C(=O)c2ccc(C(C)C)cc2)cnn1C	?	-73	?	-	-	?
COCCCNC(=O)CSc1ccccc1C	.	.	.	-	.	.
